# High-throughput results as filed in PubChem.
# An excerpt weighted towards active compounds, which were near 5.8% of everything screened.
# TRPV1 ag: agonists of human vanilloid receptor 1 (TRPV1). hit rate 0.19% among 320,000. Q8NER1. AID 540275. activation, % at 8.33 µM. TRPV1-expressing cells, Fluo-8 calcium influx, agonist mode; in the data active = activation above about 80%; inconclusive = between about 30% and that limit; note: 0% is about no effect
#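 Cells expressing TRPV1 were dye-loaded with Fluo-8 and read kinetically: 10 s baseline, 3 min after compound (agonist portion), then 2 min after EC20 capsaicin (allosteric enhancer portion). Calcium-bound dye fluorescence at 480/520 nm.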
# RORgamma inh: ROR gamma (mouse) transcription inhibition. P51450. Drosophila S2 Gal4-RORgamma UAS-luciferase reporter, 20 h. Potency, µM (doses to about 53.6 µM), without a hit: at the top dose activity change, negative = inhibition, actives largely listed as inhibitors. hit rate 5.4% among 310,000. AID 2551; note: potency is the fitted concentration of half-maximal effect; % is set by controls: 0 for no effect and ±100 for the full control effect; nearly all actives have a fitted effect of over 60% in size
# Target sequence (P51450 whole entry, looked up, the tested form may be a part): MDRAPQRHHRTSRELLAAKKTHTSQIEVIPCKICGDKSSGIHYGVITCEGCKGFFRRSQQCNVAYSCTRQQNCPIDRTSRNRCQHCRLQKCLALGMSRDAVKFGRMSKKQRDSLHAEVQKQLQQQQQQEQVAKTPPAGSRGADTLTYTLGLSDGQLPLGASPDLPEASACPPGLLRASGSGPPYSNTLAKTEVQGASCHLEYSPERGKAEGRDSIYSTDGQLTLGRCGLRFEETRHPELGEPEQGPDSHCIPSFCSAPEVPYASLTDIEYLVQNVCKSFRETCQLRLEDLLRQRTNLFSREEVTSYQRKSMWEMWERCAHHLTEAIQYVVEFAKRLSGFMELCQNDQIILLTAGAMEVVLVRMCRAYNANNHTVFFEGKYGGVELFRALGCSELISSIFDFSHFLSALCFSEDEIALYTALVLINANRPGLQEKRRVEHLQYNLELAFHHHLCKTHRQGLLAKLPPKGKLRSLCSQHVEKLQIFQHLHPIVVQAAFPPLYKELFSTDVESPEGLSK
#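 Compounds are pin-transferred onto Drosophila Schneider cells expressing a copper-inducible Gal4–ROR gamma transactivation domain fusion. After 1 hr, copper sulfate is added to 700 uM final; luciferase is read 20 hr later.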
# TRPV1 potentiator: human TRPV1 potentiation; hit rate 0.02% among 320,000; potentiation, % at 8.33 µM; Q8NER1; TRPV1-expressing cells, Fluo-8 calcium influx, capsaicin EC20 potentiation; AID 540277; in the data active = potentiation above about 80%; inconclusive = between about 30% and that limit; note: 0% is about no effect
#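 TRPV1-expressing cells were cultured overnight at 35.5C and loaded with Fluo-8 calcium dye for 40 to 90 min at room temperature. After a 10 s baseline, compound was added and calcium influx was read kinetically for 3 min (ex 480/em 520 nm).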
# uPA surface inh: cell surface uPA generation inhibition; cell surface uPA generation assay, qHTS; Potency, µM (top dose mostly 38.3 µM), without a hit: at the highest dose activity change, negative = inhibition, usual class: inhibitors; hit rate 0.31% among 330,000; AID 540303; active = well fitted inhibition curve with a large enough effect; inconclusive = small, poorly fitted or top-dose-only effect; inactive = no such curve, though single readings can be large or run the other way; tested in mouse RAW 264.7 cells; note: potency is the fitted concentration of half-maximal effect; % is set by controls: 0 for no effect and ±100 for the full control effect; nearly all actives have a fitted effect of over 55% in size
# Gal4-VP16 FLuc: inhibits Gal4-VP16 luciferase reporter, ROR gamma counter-screen; Potency, µM (highest dose often 53.6 µM), without a hit: top-dose activity, negative = inhibition, hits mostly inhibitors; hit rate 3.5% among 310,000; Drosophila S2 Gal4-VP16 UAS-luciferase, luminescence, 20 h; AID 2546;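 note: Gal4-VP16 expression switched on by copper sulfate through the metallothionein promoter; potency is the fitted concentration of half-maximal effect; % is set by controls: 0 for no effect and ±100 for the full control effect; nearly all actives have a fitted effect of over 50% in size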
# * = called active by the depositor; u = inconclusive; x = not tested or not shown; [ ] = remark or other dose. Unless noted, calls come from the whole dose curve; as a rule, active = well fitted curve in the direction sought with a large enough effect; inconclusive = small, poorly fitted or top-dose-only effect, or another doubt; inactive = no such curve, though single readings can be large; an effect the other way counts as inactive or inconclusive.
SMILES,TRPV1 ag,RORgamma inh,TRPV1 potentiator,uPA surface inh,Gal4-VP16 FLuc
Cn1nc(-c2ccc(Cl)cc2)c2cc(C(=O)N3CCN(c4ccccc4)CC3)sc21,x,1%,x,4%,8%
CCN(CC)S(=O)(=O)c1cccc(NC(=O)C(=O)c2c(-c3ccccc3)cc3ccccn23)c1,-1,7.9µM*,-11,1%,-1%
CCOC(=O)N1CCC(N2CCCC(C(=O)c3cccc(OC)c3)C2)CC1 (stereo unspecified),-2,13%,-6,1%,-1%
O=C1CC[C@@H](C(=O)N[C@@H](Cc2cnc[nH]2)C(=O)N[C@@H](Cc2c[nH]c3ccccc23)C(=O)N[C@@H](CO)C(=O)N[C@@H](Cc2ccc(O)cc2)C(=O)O)N1,x,-13%,x,x,-5%
COc1ccc(O)c(CN2CCC(n3nccc3NC(=O)c3ccccc3Cl)CC2)c1,-2,14%,9,8%,27%
O=C(NCc1cccc(C(F)(F)F)c1)C1CCC(=O)N(C2CCCCCC2)C1 (stereo unspecified),12,27%,5,-1%,-1%
COc1cc(-c2nnc(NC(=O)CS(=O)(=O)c3ccc(F)cc3)o2)cc(OC)c1OC,0,x,-3,-8%,x
Cc1ccc(C(=O)NCC(=O)OCc2c(F)cccc2Cl)s1,x,x,x,1%,x
CC(C)NC(=O)[C@H]1C[C@@H]1[C@H](NC(=O)OCc1ccccc1)c1ccccc1,x,24%,x,x,-5%
Cc1ccc(NC(=S)NNC(=O)CSc2nnc(-c3ccc(Cl)cc3)n2C2CCCCC2)cc1,-2,11µM*,15,1%,u
Cc1ccccc1NC(=S)NCc1ccc2[nH]c3c(c2c1)CCCC3,-5,1.6µM*,20,16%,3.5µM*
CCN(CC)CCCn1c(=S)[nH]c2ccc(Cl)cc2c1=O,1,11µM*,4,x,u
C/C(=N\Nc1nccnc1Cl)c1ccc(F)cc1,0,5.6µM*,7,-6%,2.8µM*
CC(NC(=O)COC(=O)c1cc(NS(=O)(=O)c2ccc(Cl)c([N+](=O)[O-])c2)ccc1O)C1CC2CCC1C2 (stereo unspecified),-1,u,9,0%,11µM*
COc1cccc(SCc2noc(C(=O)NCC3CC3)c2C(=O)NCC2CC2)c1,x,x,x,15%,x
N#C/C(=C\c1cccs1)C(=O)c1ccccc1Cl,18,u,-11,u,7.9µM*
CCC1=NN2C(=N)/C(=C\c3cccn3-c3ccc(C)c(C)c3)C(=O)N=C2S1,10,28µM*,-4,-1%,-9%
CCc1cc(SC#N)cc(CC)c1NC(=O)CCl,-1,u,22,-11%,20µM*
CCC1=NN(C(=O)c2ccc(Cl)cc2)C(O)(c2ccccc2)C1 (stereo unspecified),24,u,-8,4%,10µM*
CCC1=NN(C(=O)Cc2ccc([N+](=O)[O-])cc2)C(O)(C(C)(C)C)C1 (stereo unspecified),-5,8.9µM*,-16,0%,-9%
COc1cc(Cl)cc(/C=C/c2ccc3cccc(O)c3n2)c1OC,4,5µM*,8,2%,-10%
CC(C)CO/N=C1/C[C@@H](O)[C@@H](O)[C@@H]2[C@@H]3C(=O)N(Cc4ccc5c(c4)OCO5)C(=O)[C@H]3CC[C@H]12,x,0%[10 µM],x,x,1%[10 µM]
O=C1C(Nc2ccccc2)=C/C(=N/S(=O)(=O)c2cccs2)c2ccccc21,27,4.5µM*,8,-12%,5µM*
Cc1nn(-c2nc3ccccc3[nH]2)c(N)c1-c1ccc(Cl)cc1,4,1.3µM*,5,-11%,3.2µM*
NC(=O)c1ccccc1N/C=C/C(=O)c1ccc(F)cc1,-4,0.56µM*,21,-5%,u
SMILES,TRPV1 ag,RORgamma inh,TRPV1 potentiator,uPA surface inh,Gal4-VP16 FLuc
CC(=O)c1ccc(-n2cc(-c3ccc(C(C)(C)C)cc3)[n+]3c2SCCC3)cc1,2,-22%,9,-8%,11µM*
CN(C)S(=O)(=O)c1ccc(N2CCCC2)c(C(=O)NNC(=O)COc2cccc(F)c2)c1,0,x,-4,7%,x
CC1(C)OC(C(O)(c2cc(C(F)(F)F)cc(C(F)(F)F)c2)c2cc(C(F)(F)F)cc(C(F)(F)F)c2)C(C(O)(c2cc(C(F)(F)F)cc(C(F)(F)F)c2)c2cc(C(F)(F)F)cc(C(F)(F)F)c2)O1 (stereo unspecified),x,4%[10 µM],x,x,0%[10 µM]
C/C(=N\Nc1nc2ccc(Cl)cc2o1)c1ccccc1,21,2.5µM*,-17,-1%,u
O=C(NN1CCOCC1)c1ccc(S(=O)(=O)N2CCCCC2)cc1,1,20%,11,2%,3%
CCc1cccc(CC)c1NC(=S)NC(C)c1ccccc1 (stereo unspecified),25,4µM*,-12,u,u
COC(=O)[C@@]1(Cc2ccc(OC)cc2)[C@H]2c3cc(C(=O)N(C)C)n(Cc4ccsc4Br)c3C[C@H]2CN1C(=O)c1ccccc1,x,30%,x,x,-9%
Cn1c(SCc2ccc(Br)cc2)nnc1-c1ccccn1,7,27%,1,-4%,-11%
Cc1cc(/C=N/NC(N)=S)c(C)n1-c1ccc(Br)cc1,4,0.56µM*,2,-7%,-2%[10 µM]
